Data taken from the antibiotic and cytotoxicity screens of Wong et al. (2023).
Among all 39,000 compounds or so, about 500 (1.3%) were called active. Shown is part of a subset that was picked to be rich in actives.

The molecules below were run on S. aureus RN4220 (assay: growth inhibition call (relative growth <= 0.2)). Conditions: 50 µM.

SMILES | growth inhibition call
N[C@@H]1CN(c2c(F)cc3c(=O)c(C(=O)O)cn([C@@H]4C[C@@H]4F)c3c2Cl)CC12CC2 | inactive
Cc1ccccc1[C@@H](c1ncccc1C)N(C)C(=O)C1CCN(CCOc2ccc3ccccc3c2)CC1 | inactive
Cc1ccc(S[C@]2(C(=O)NC3CC3)CC(=O)N(Cc3ccccc3C(F)(F)F)[C@@H]2c2ccc(CO)cc2I)cc1 | inactive
C[C@@H]1CN([C@H](C)CO)C(=O)c2cc(NS(=O)(=O)c3cn(C)cn3)ccc2O[C@H]1CN(C)Cc1ccc(C(=O)Nc2ccccc2N)cc1 | inactive
C[C@H](CO)N1C[C@H](C)[C@H](CN(C)C(=O)CN(C)C)Oc2cc(C#Cc3ccccc3)ccc2S1(=O)=O | active
COCCOC(=O)N1C(=O)[C@@]2(c3cc(C#CC4=CCCCC4)ccc31)[C@H](C(=O)N1CCN(c3ncccn3)CC1)[C@H]1C(=O)O[C@H](c3ccccc3)[C@H](c3ccccc3)N1[C@@H]2c1ccc(OCCO)cc1 | inactive
c1ccc(-c2nc(C34CC5CC(CC(C5)C3)C4)cs2)cc1 | inactive
CC(C)(C)OC(=O)C[C@@H]1CC=CC[C@@H](CC(=O)NCCO)C(=O)N[C@@H](Cc2ccccc2)COC1=O | inactive
C[C@@H]1CN([C@H](C)CO)C(=O)c2cc(NC(=O)c3ccncc3)ccc2O[C@@H]1CN(C)Cc1ccncc1 | inactive
CON=C(C(=O)NC1C(=O)N2C(C(=O)[O-])=C(COC(C)=O)CSC12)c1csc(N)n1.[Na+] (stereo not drawn) | active
C[C@H](CO)N1C[C@H](C)[C@H](CN(C)S(=O)(=O)c2ccccc2)OCCCC[C@H](C)Oc2ccc(NS(=O)(=O)c3cn(C)cn3)cc2C1=O | inactive
CCC1OC(=O)C(C)C(OC2CC(C)(OC)C(O)C(C)O2)C(C)C(OC2OC(C)CC(N(C)C)C2O)C(C)(O)CC(C)CN(C)C(C)C(O)C1(C)O (stereo not drawn) | active
COc1ccc(S(=O)(=O)Nc2ccc3c(c2)C(=O)N([C@H](C)CO)C[C@@H](C)[C@@H](CN(C)C(=O)NC2CCCCC2)OCCCC[C@H](C)O3)cc1 | inactive
C[C@H]1CN([C@@H](C)CO)C(=O)c2cc(NC(=O)Cc3ccccc3)ccc2O[C@H]1CN(C)C(=O)Nc1cccc2ccccc12 | inactive
CO[C@@H]1[C@@H](O[C@@H]2O[C@H](C)[C@@H](O[C@H]3C[C@@](C)(O)[C@@H](OC(=O)CC(C)C)[C@H](C)O3)[C@H](N(C)C)[C@H]2O)[C@@H](CC=O)C[C@@H](C)[C@@H](O)/C=C\C=C/C[C@@H](C)OC(=O)C[C@H]1OC(C)=O | active
CC(Cc1cccc(C(F)(F)F)c1)NCCOC(=O)c1ccccc1.Cl (stereo not drawn) | inactive
C[C@H]1CN([C@@H](C)CO)C(=O)c2cc(NS(C)(=O)=O)ccc2O[C@H]1CN(C)C(=O)NC1CCCCC1 | inactive
CCn1cc(C(=O)O)c(=O)c2cc(F)c(N3CCN(C(=S)Nc4cc(C(F)(F)F)ccc4Cl)CC3)cc21 | inactive
C[C@H]1CCCCO[C@H](CN(C)C(=O)Nc2ccc(C(F)(F)F)cc2)[C@@H](C)CN([C@@H](C)CO)C(=O)c2cc(NS(=O)(=O)c3cn(C)cn3)ccc2O1 | inactive

SMILES | growth inhibition call
Cc1noc(C)c1S(=O)(=O)Nc1ccc2c(c1)CC(=O)N([C@@H](C)CO)C[C@H](C)[C@H](CN(C)S(=O)(=O)c1cn(C)cn1)O2 | inactive
Cn1cnc(CCNC(=O)C[C@@H]2CC[C@H]3[C@@H](COC[C@H](O)CN3C(=O)Nc3ccc(Cl)cc3)O2)c1 | inactive
C[C@@H]1CN([C@@H](C)CO)C(=O)c2cc(NS(=O)(=O)c3cccs3)ccc2O[C@@H]1CN(C)CC1CC1 | inactive
COc1ccc2c3c([nH]c2c1)[C@@H](CO)N(C[C@]13CCN(CC1)CC1CCCCC1)C(=O)Nc1cccc(c1)F | active
CC[C@H]1OC(=O)C[C@@H](O)[C@H](C)[C@@H](O[C@@H]2O[C@H](C)C[C@H](N(C)C)[C@H]2O)[C@@H](CC=O)C[C@@H](C)C(=O)/C=C/[C@]2(C)O[C@H]2[C@@H]1C | active
CC(C)NC(=O)N(C)C[C@@H]1Oc2ccc(NC(=O)Cc3ccccc3)cc2CC(=O)N([C@@H](C)CO)C[C@H]1C | inactive
C[C@@H]1CN([C@H](C)CO)S(=O)(=O)c2ccc(-c3cccc(C(=O)N(C)C)c3)cc2O[C@H]1CN(C)C(=O)Cc1ccccn1 | inactive
O=C(C[C@@H]1CC[C@H]2[C@@H](COC[C@H](O)CN2C(=O)Nc2cccc(F)c2)O1)NCc1ccccc1Cl | inactive
C[C@H](CO)N1C[C@H](C)[C@@H](CN(C)S(=O)(=O)c2cn(C)cn2)OCCCC[C@H](C)Oc2ccc(NS(=O)(=O)c3cn(C)cn3)cc2C1=O | inactive
O=C(N[C@H]1C=C[C@H](CC(=O)N2CCOCC2)O[C@@H]1CO)c1ccccn1 | inactive
CN(C)CCN1C[C@@H]2CN(C(=O)c3cnc[nH]3)C[C@H]2C1=O | inactive
C[C@@H]1CN([C@@H](C)CO)C(=O)c2cc(C#Cc3ccccc3F)cnc2O[C@H]1CN(C)S(=O)(=O)c1ccccc1F | inactive
Cc1ccc(S(=O)(=O)N(C)C[C@H]2Oc3ccc(NS(=O)(=O)c4ccccc4)cc3C(=O)N([C@@H](C)CO)C[C@H]2C)cc1 | inactive
C[C@H]1CN([C@@H](C)CO)C(=O)c2cccc(NS(C)(=O)=O)c2O[C@@H]1CN(C)S(=O)(=O)c1ccc(F)cc1 | inactive
C[n+]1ccn(C[C@@]2(C)[C@H](C(=O)O)N3C(=O)C[C@H]3S2(=O)=O)n1 | active
Cn1nnnc1SCC1=C(C(=O)[O-])N2C(=O)C(NC(=O)C(OC=O)c3ccccc3)C2SC1.[Na+] (stereo not drawn) | active
Cc1c2c(nn1C)CSCc1cc(n(C)n1)CSc1cc(c3ccccc3c1)OCCCc1c(C(=O)O)n(C)c3c-2c(Cl)ccc13 | active
C[C@H](CO)N1C[C@H](C)[C@@H](CN(C)CC2CC2)OCCCC[C@H](C)Oc2ccc(NC(=O)CCCCCC(=O)Nc3ccccc3N)cc2C1=O | inactive
NC(=O)N1C(=O)[C@H]2[C@H](C1=O)[C@H]1C=C(c3ccc(CO)cc3)[C@@H]2[C@@H](C2CC2)N1Cc1cc2c(cc1Br)OCO2 | inactive
